From the supplement of paper PMC7411640 come the findings set out here.

The assay relates to MDA-MB-468. Put plainly: phospho-S6 immunofluorescence (DAPI-normalised), per-plate z-score; higher = higher phospho-S6 signal (less pathway suppression). To be noted: 24 h. The method, then: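 GPCR-targeted compound library (MedChemExpress HY-L006) tested on MDA-MB-468 PTEN-null TNBC cells in 384-well plates at 0.1, 1 or 10 uM, combined with vehicle, GDC0941 450 nM or lapatinib 1 uM, for 24 h. Phospho-S6 (S240/244) immunofluorescence normalised to DAPI and expressed as a per-plate z-score; values are the mean of biological triplicates.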

Structures can show the parent of a compound that is named as a salt.

Turning to `CCC(N)(C(=O)O)c1ccc(C(=O)O)cc1` (stereo not given) (compound 10 µM), the “phospho-S6 immunofluorescence (z-score)” value is 0.66 (co-treatment: GDC0941 450 nM), 0.12 (co-treatment: lapatinib 1 uM) and -0.54 (co-treatment: vehicle).
On the same counts, the results for `C/C(=N\NC(=O)C(NC(=O)c1ccccc1)c1n[nH]c(=O)c2ccccc12)c1cccc(Br)c1` (stereo not given) (compound 10 µM) are 0.96, 0.13 and 0.95.
On the same counts, the results for `COC1CCC(C(=O)c2ccc3nc4c(cc3c2)CCCO4)CC1` (stereo not given) (compound 10 µM) are -0.83, 0.85 and 0.02.
As for `CCc1cc2c(cc1CC)CC(NC[C@H](O)c1ccc(O)c3[nH]c(=O)ccc13)C2` [Indacaterol (maleate)] (compound 10 µM), the “phospho-S6 immunofluorescence (z-score)” value (co-treatment: GDC0941 450 nM) was -0.81, the “phospho-S6 immunofluorescence (z-score)” value (co-treatment: lapatinib 1 uM) was -1.41 and the “phospho-S6 immunofluorescence (z-score)” value (co-treatment: vehicle) is 0.92.
`CCOC(=O)N1CCC(NCCNC(=O)c2ccccc2C)CC1` (compound 10 µM): the “phospho-S6 immunofluorescence (z-score)” value was 0.96 (co-treatment: GDC0941 450 nM), -0.15 (co-treatment: lapatinib 1 uM) and 1.13 (co-treatment: vehicle).
Turning to `C[N+]1(C)CCC(OC(=O)C(O)(c2ccccc2)C2CCCC2)C1` (stereo not given) [Glycopyrrolate] (compound 10 µM), the “phospho-S6 immunofluorescence (z-score)” value (co-treatment: GDC0941 450 nM) is 0.59, the “phospho-S6 immunofluorescence (z-score)” value (co-treatment: lapatinib 1 uM) came to 0.25 and the “phospho-S6 immunofluorescence (z-score)” value (co-treatment: vehicle) was 1.14.
For `CN(C)CCC(c1ccc(Br)cc1)c1ccccn1` (stereo not given) [Brompheniramine (maleate)] (compound 10 µM), the “phospho-S6 immunofluorescence (z-score)” value (co-treatment: GDC0941 450 nM) was 0.58, the “phospho-S6 immunofluorescence (z-score)” value (co-treatment: lapatinib 1 uM) is -0.17 and the “phospho-S6 immunofluorescence (z-score)” value (co-treatment: vehicle) is 0.3.
On the same counts, the results for `N#Cc1ccc2[nH]cc(CCCCN3CCN(c4ccc5oc(C(N)=O)cc5c4)CC3)c2c1` [Vilazodone (Hydrochloride)] (compound 10 µM) are -0.01, -0.76 and 0.65.
Take `O=C1CC2(CCCC2)CC(=O)N1CCCCN1CCN(c2ncccn2)CC1` [Buspirone (hydrochloride)] (compound 10 µM): the “phospho-S6 immunofluorescence (z-score)” value (co-treatment: GDC0941 450 nM) was found to be 0.3, the “phospho-S6 immunofluorescence (z-score)” value (co-treatment: lapatinib 1 uM) amounted to 0.17 and the “phospho-S6 immunofluorescence (z-score)” value (co-treatment: vehicle) worked out at 0.69.
As for `NCCc1c[nH]cn1` [Histamine] (compound 10 µM), the “phospho-S6 immunofluorescence (z-score)” value reads like this: (co-treatment: GDC0941 450 nM) 0; (co-treatment: lapatinib 1 uM) 1.34; (co-treatment: vehicle) 0.58.
